# From article PMC11006913
# Residue numbers refer to the chain shown, from its start.
# How the values were obtained:
# Assay in all cases: PBM; 200 nM protein, PBS
# Conditions in all cases: dsDNA, one strand shown
# CRX [1] = target: CRX (Homo sapiens, UniProt O43186 26-111)
# SIX6 [2] = target: T1, SIX6 (Homo sapiens, UniProt O95475 114-200, L167I)
# T1 sequence: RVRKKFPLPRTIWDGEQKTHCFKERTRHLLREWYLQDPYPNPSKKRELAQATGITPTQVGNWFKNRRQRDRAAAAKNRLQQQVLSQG
# SIX6 [3] = target: T2, SIX6 (Homo sapiens, UniProt O95475 114-200, L143V)
# T2 sequence: T1 sequence with L30V, I54L
# SIX6 [4] = target: T3, SIX6 (Homo sapiens, UniProt O95475 114-200, H141N)
# T3 sequence: T1 sequence with H28N, I54L
# SIX6 [5] = target: T4, SIX6 (Homo sapiens, UniProt O95475 114-200, T165P)
# T4 sequence: T1 sequence with T52P, I54L
# SIX6 [6] = target: T5, SIX6 (Homo sapiens, UniProt O95475 114-200, L143I)
# T5 sequence: T1 sequence with L30I, I54L
# SIX6 [7] = target: T6, SIX6 (Homo sapiens, UniProt O95475 114-200, T165G)
# T6 sequence: T1 sequence with T52G, I54L
# SIX6 [8] = target: T7, SIX6 (Homo sapiens, UniProt O95475 114-200, T139Q)
# T7 sequence: T1 sequence with T26Q, I54L
# CRX [9] = target: CRX (Homo sapiens, UniProt O43186 26-111, E42D)
# SIX6 [10] = target: T8, SIX6 (Homo sapiens, UniProt O95475 114-200)
# T8 sequence: T1 sequence with I54L
# HOXC9 [11] = target: HOXC9 (Homo sapiens, UniProt P31274 178-260, K195R)
# HOXC9 [12] = target: HOXC9 (Homo sapiens, UniProt P31274 178-260)
# ALX1 [13] = target: ALX1 (Homo sapiens, UniProt Q15699 118-204, L144V)
# HOXC9 [14] = target: HOXC9 (Homo sapiens, UniProt P31274 178-260, R193K)
# ALX1 [15] = target: ALX1 (Homo sapiens, UniProt Q15699 118-204, L144R)
# HOXC9 [16] = target: HOXC9 (Homo sapiens, UniProt P31274 178-260, R222W)
# CRX [17] = target: CRX (Homo sapiens, UniProt O43186 26-111, R41L)
# ALX1 [18] = target: ALX1 (Homo sapiens, UniProt Q15699 118-204)
# HOXB9 [19] = target: HOXB9 (Homo sapiens, UniProt P17482 171-250, T197M)
# HOXA7 [20] = target: HOXA7 (Homo sapiens, UniProt P31268 116-202)
# PAX4 [21] = target: T9, PAX4 (Homo sapiens, UniProt O43316 9-242, R200K)
# T9 sequence: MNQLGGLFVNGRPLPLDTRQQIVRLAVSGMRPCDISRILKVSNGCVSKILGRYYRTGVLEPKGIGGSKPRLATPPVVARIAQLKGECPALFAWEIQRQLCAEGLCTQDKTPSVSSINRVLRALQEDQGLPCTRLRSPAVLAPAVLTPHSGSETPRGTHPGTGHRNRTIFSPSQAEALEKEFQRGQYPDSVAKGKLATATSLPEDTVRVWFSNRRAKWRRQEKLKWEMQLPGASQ
# PAX4 [22] = target: T10, PAX4 (Homo sapiens, UniProt O43316 9-242)
# T10 sequence: T9 sequence with K192R
# HOXB6 [23] = target: HOXB6 (Homo sapiens, UniProt P17509 132-218, K202E)
# HOXB9 [24] = target: HOXB9 (Homo sapiens, UniProt P17482 171-250)
# ALX3 [25] = target: ALX3 (Homo sapiens, UniProt O95076 139-225, N203Q)
# HOXD13 = HOXD13 (Homo sapiens, UniProt P35453 263-343, T313R)
# PAX4 [26] = target: T11, PAX4 (Homo sapiens, UniProt O43316 9-242, R200Q)
# T11 sequence: T9 sequence with K192Q
# PAX4 [27] = target: T12, PAX4 (Homo sapiens, UniProt O43316 9-242, F177V)
# T12 sequence: T9 sequence with F169V, K192R
# HOXC10 = HOXC10 (Homo sapiens, UniProt Q9NYD6 254-340, K271E)
# PAX4 [28] = target: T13, PAX4 (Homo sapiens, UniProt O43316 9-242, F177Y)
# T13 sequence: T9 sequence with F169Y, K192R
# HESX1 [29] = target: HESX1 (Homo sapiens, UniProt Q9UBX0 95-180, R109Q)
# HOXB9 [30] = target: HOXB9 (Homo sapiens, UniProt P17482 171-250, R186Q)
# HESX1 [31] = target: HESX1 (Homo sapiens, UniProt Q9UBX0 95-180, F115L)
# PAX4 [32] = target: T14, PAX4 (Homo sapiens, UniProt O43316 9-242, R227W)
# T14 sequence: T9 sequence with K192R, R219W
# HOXA7 [33] = target: HOXA7 (Homo sapiens, UniProt P31268 116-202, W177C)
# ALX3 [34] = target: ALX3 (Homo sapiens, UniProt O95076 139-225, N203S)
# HOXB6 [35] = target: HOXB6 (Homo sapiens, UniProt P17509 132-218)
# Chain of HOXB6 (Homo sapiens, UniProt P17509 132-218) (P17509 132-218): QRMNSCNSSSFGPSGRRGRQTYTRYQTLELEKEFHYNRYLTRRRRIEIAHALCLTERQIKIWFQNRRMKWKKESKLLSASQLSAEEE
# Chain of CRX (Homo sapiens, UniProt O43186 26-111) (O43186 26-111): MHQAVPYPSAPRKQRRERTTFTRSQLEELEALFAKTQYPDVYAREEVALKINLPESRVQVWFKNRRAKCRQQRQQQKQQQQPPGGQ
# Chain of CRX (Homo sapiens, UniProt O43186 26-111, E42D) (O43186 26-111 E42D): as the sequence (O43186 26-111) above, with E17D counted along it
# Chain of HOXC9 (Homo sapiens, UniProt P31274 178-260, K195R) (P31274 178-260 K195R): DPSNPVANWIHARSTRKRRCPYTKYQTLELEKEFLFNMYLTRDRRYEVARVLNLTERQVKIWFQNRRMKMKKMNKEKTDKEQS
# Chain of HOXC9 (Homo sapiens, UniProt P31274 178-260) (P31274 178-260): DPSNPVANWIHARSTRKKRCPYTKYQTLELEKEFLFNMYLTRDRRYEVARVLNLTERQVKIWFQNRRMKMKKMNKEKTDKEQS
# Chain of CRX (Homo sapiens, UniProt O43186 26-111, R41L) (O43186 26-111 R41L): as the sequence (O43186 26-111) above, with R16L counted along it
# Chain of HOXC9 (Homo sapiens, UniProt P31274 178-260, R193K) (P31274 178-260 R193K): as the sequence (P31274 178-260) above, with R16K counted along it
# Chain of HOXC9 (Homo sapiens, UniProt P31274 178-260, R222W) (P31274 178-260 R222W): as the sequence (P31274 178-260) above, with R45W counted along it
# Chain of ALX3 (Homo sapiens, UniProt O95076 139-225, N203Q) (O95076 139-225 N203Q): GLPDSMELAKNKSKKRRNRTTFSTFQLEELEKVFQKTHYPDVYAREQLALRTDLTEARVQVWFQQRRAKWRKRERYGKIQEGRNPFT
# Chain of HOXC10 (Q9NYD6 254-340 K271E): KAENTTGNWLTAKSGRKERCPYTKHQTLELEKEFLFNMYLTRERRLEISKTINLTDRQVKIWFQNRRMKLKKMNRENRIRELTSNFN
# Chain of HOXA7 (Homo sapiens, UniProt P31268 116-202) (P31268 116-202): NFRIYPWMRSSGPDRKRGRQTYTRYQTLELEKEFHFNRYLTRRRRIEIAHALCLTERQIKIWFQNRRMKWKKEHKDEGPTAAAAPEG
# Chain of ALX1 (Homo sapiens, UniProt Q15699 118-204, L144V) (Q15699 118-204 L144V): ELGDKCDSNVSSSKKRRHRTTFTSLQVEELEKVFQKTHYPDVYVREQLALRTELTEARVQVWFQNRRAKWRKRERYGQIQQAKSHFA
# Chain of ALX3 (Homo sapiens, UniProt O95076 139-225, N203S) (O95076 139-225 N203S): as the sequence (O95076 139-225 N203Q) above, with Q65S counted along it
# Chain of HOXB9 (Homo sapiens, UniProt P17482 171-250) (P17482 171-250): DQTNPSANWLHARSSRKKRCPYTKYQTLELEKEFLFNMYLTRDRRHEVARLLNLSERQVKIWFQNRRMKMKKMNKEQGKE
# Chain of HOXB6 (Homo sapiens, UniProt P17509 132-218, K202E) (P17509 132-218 K202E): as the sequence (P17509 132-218) above, with K71E counted along it
# Chain of ALX1 (Homo sapiens, UniProt Q15699 118-204, L144R) (Q15699 118-204 L144R): as the sequence (Q15699 118-204 L144V) above, with V27R counted along it
# Chain of HESX1 (Homo sapiens, UniProt Q9UBX0 95-180, F115L) (Q9UBX0 95-180 F115L): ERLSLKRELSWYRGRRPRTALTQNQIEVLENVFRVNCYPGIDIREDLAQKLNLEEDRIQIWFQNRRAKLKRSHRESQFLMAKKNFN
# Chain of HESX1 (Homo sapiens, UniProt Q9UBX0 95-180, R109Q) (Q9UBX0 95-180 R109Q): as the sequence (Q9UBX0 95-180 F115L) above, with R15Q, L21F counted along it
# Chain of ALX1 (Homo sapiens, UniProt Q15699 118-204) (Q15699 118-204): as the sequence (Q15699 118-204 L144V) above, with V27L counted along it
# Chain of HOXB9 (Homo sapiens, UniProt P17482 171-250, T197M) (P17482 171-250 T197M): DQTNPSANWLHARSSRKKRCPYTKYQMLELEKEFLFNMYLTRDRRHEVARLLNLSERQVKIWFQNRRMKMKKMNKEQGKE
# Chain of HOXD13 (P35453 263-343 T313R): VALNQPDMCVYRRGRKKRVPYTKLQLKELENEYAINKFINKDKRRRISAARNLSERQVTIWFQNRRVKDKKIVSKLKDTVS
# Chain of HOXA7 (Homo sapiens, UniProt P31268 116-202, W177C) (P31268 116-202 W177C): as the sequence (P31268 116-202) above, with W62C counted along it
# Chain of HOXB9 (Homo sapiens, UniProt P17482 171-250, R186Q) (P17482 171-250 R186Q): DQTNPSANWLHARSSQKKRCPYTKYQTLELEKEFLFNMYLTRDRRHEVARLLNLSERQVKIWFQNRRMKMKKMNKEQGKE
sequence,measurement,setting,value
CCCTGATC,binding signal,CRX [1],"10.2 upbm affinity estimate (log intensity, higher = more binding, comparable within an allelic series)"
same,binding signal,SIX6 [2],"10.2 upbm affinity estimate (log intensity, higher = more binding, comparable within an allelic series)"
same,binding signal,SIX6 [3],"9.63 upbm affinity estimate (log intensity, higher = more binding, comparable within an allelic series)"
same,binding signal,SIX6 [4],"10.2 upbm affinity estimate (log intensity, higher = more binding, comparable within an allelic series)"
same,binding signal,SIX6 [5],"9.31 upbm affinity estimate (log intensity, higher = more binding, comparable within an allelic series)"
same,binding signal,SIX6 [6],"9.69 upbm affinity estimate (log intensity, higher = more binding, comparable within an allelic series)"
same,binding signal,SIX6 [7],"10.3 upbm affinity estimate (log intensity, higher = more binding, comparable within an allelic series)"
same,binding signal,SIX6 [8],"10.4 upbm affinity estimate (log intensity, higher = more binding, comparable within an allelic series)"
same,binding signal,CRX [9],"10 upbm affinity estimate (log intensity, higher = more binding, comparable within an allelic series)"
same,binding signal,SIX6 [10],"10.2 upbm affinity estimate (log intensity, higher = more binding, comparable within an allelic series)"
GACGCGTC,binding signal,CRX [1],"8.63 upbm affinity estimate (log intensity, higher = more binding, comparable within an allelic series)"
same,binding signal,HOXC9 [11],"9.76 upbm affinity estimate (log intensity, higher = more binding, comparable within an allelic series)"
same,binding signal,CRX [9],"8.54 upbm affinity estimate (log intensity, higher = more binding, comparable within an allelic series)"
same,binding signal,HOXC9 [12],"9.79 upbm affinity estimate (log intensity, higher = more binding, comparable within an allelic series)"
same,binding signal,ALX1 [13],"6.58 upbm affinity estimate (log intensity, higher = more binding, comparable within an allelic series)"
same,binding signal,HOXC9 [14],"9.46 upbm affinity estimate (log intensity, higher = more binding, comparable within an allelic series)"
same,binding signal,ALX1 [15],"6.43 upbm affinity estimate (log intensity, higher = more binding, comparable within an allelic series)"
same,binding signal,HOXC9 [16],"9.62 upbm affinity estimate (log intensity, higher = more binding, comparable within an allelic series)"
same,binding signal,CRX [17],"8.22 upbm affinity estimate (log intensity, higher = more binding, comparable within an allelic series)"
same,binding signal,ALX1 [18],"6.73 upbm affinity estimate (log intensity, higher = more binding, comparable within an allelic series)"
ATATTAAT,binding signal,CRX [1],"11.6 upbm affinity estimate (log intensity, higher = more binding, comparable within an allelic series)"
same,binding signal,HOXB9 [19],"10.2 upbm affinity estimate (log intensity, higher = more binding, comparable within an allelic series)"
same,binding signal,HOXC9 [11],"12.5 upbm affinity estimate (log intensity, higher = more binding, comparable within an allelic series)"
same,binding signal,HOXA7 [20],"11.2 upbm affinity estimate (log intensity, higher = more binding, comparable within an allelic series)"
same,binding signal,PAX4 [21],"11.7 upbm affinity estimate (log intensity, higher = more binding, comparable within an allelic series)"
same,binding signal,PAX4 [22],"12.1 upbm affinity estimate (log intensity, higher = more binding, comparable within an allelic series)"
same,binding signal,HOXB6 [23],"10.1 upbm affinity estimate (log intensity, higher = more binding, comparable within an allelic series)"
same,binding signal,HOXB9 [24],"11.8 upbm affinity estimate (log intensity, higher = more binding, comparable within an allelic series)"
same,binding signal,CRX [9],"11.5 upbm affinity estimate (log intensity, higher = more binding, comparable within an allelic series)"
same,binding signal,HOXC9 [12],"12.5 upbm affinity estimate (log intensity, higher = more binding, comparable within an allelic series)"
same,binding signal,ALX3 [25],"8.63 upbm affinity estimate (log intensity, higher = more binding, comparable within an allelic series)"
same,binding signal,HOXD13,"10.8 upbm affinity estimate (log intensity, higher = more binding, comparable within an allelic series)"
same,binding signal,PAX4 [26],"11.9 upbm affinity estimate (log intensity, higher = more binding, comparable within an allelic series)"
same,binding signal,HOXC9 [14],"12.5 upbm affinity estimate (log intensity, higher = more binding, comparable within an allelic series)"
same,binding signal,PAX4 [27],"10.7 upbm affinity estimate (log intensity, higher = more binding, comparable within an allelic series)"
same,binding signal,HOXC10,"11.8 upbm affinity estimate (log intensity, higher = more binding, comparable within an allelic series)"
same,binding signal,PAX4 [28],"11 upbm affinity estimate (log intensity, higher = more binding, comparable within an allelic series)"
same,binding signal,HESX1 [29],"8.59 upbm affinity estimate (log intensity, higher = more binding, comparable within an allelic series)"
same,binding signal,HOXB9 [30],"11.5 upbm affinity estimate (log intensity, higher = more binding, comparable within an allelic series)"
same,binding signal,HOXC9 [16],"11.1 upbm affinity estimate (log intensity, higher = more binding, comparable within an allelic series)"
same,binding signal,HESX1 [31],"8.13 upbm affinity estimate (log intensity, higher = more binding, comparable within an allelic series)"
same,binding signal,PAX4 [32],"11 upbm affinity estimate (log intensity, higher = more binding, comparable within an allelic series)"
same,binding signal,HOXA7 [33],"9 upbm affinity estimate (log intensity, higher = more binding, comparable within an allelic series)"
same,binding signal,CRX [17],"11 upbm affinity estimate (log intensity, higher = more binding, comparable within an allelic series)"
same,binding signal,ALX3 [34],"8.74 upbm affinity estimate (log intensity, higher = more binding, comparable within an allelic series)"
same,binding signal,HOXB6 [35],"11.8 upbm affinity estimate (log intensity, higher = more binding, comparable within an allelic series)"
